DRD3 antagonist: antagonists of human D3 dopamine receptor. D3R cells, DiscoveRx beta-arrestin luminescence, antagonist mode; active compounds read low. AID 652054. P35462. 2.5% of 360,000 active. max response, negative = inhibition, %; in the data active = max response below about -50%; inconclusive = no clear call, values can overlap the other calls
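Cells expressing the human receptor were seeded at 1500 cells/well, incubated overnight at 37 degrees C in 5% CO2, then exposed to library compounds with dopamine controls for 90 minutes at 37 degrees C before luminescent detection.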
LDHA block: LDHA (human) enzyme inhibition. purified LDHA, NADH/diaphorase-resazurin fluorescence; active compounds read low. P00338. activity change, % (values are at about 110 or 230 µM). AID 1347041. 0.15% of 480,000 active; in the data active = activity change below about -30%; inconclusive = mostly about -25% to -30%
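Human LDH5 at 2 nM final in Tris HCl pH 7.4 with 0.06 mM NADH and 0.2 mM pyruvate, reacted 5 minutes at room temperature. Remaining NADH coupled via diaphorase/resazurin; resorufin fluorescence read at 0 and 20 minutes, normalized to enzyme-free and DMSO wells.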
DRD3 agonist: D3 dopamine receptor (human) agonism. P35462. D3R DiscoveRx beta-arrestin cells, luminescence, 90 min. max activation, %. 0.58% of 410,000 active. AID 652048; in the data active = max activation above about 30%
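Agonist mode: compounds and dopamine controls were applied to plated cells for 90 min at 37 degrees C after an overnight attachment at 1500 cells/well. Luminescent read-out followed 30 - 60 minutes at room temperature with DiscoveRx detection reagent.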
PI4K2A inh: PI4K2A (human) kinase inhibition. AID 1346378. activity change, negative = inhibition, % at 76.9 µM. 0.13% of 420,000 active. Q9BTU6. purified PI4K2A, ADP-Glo luminescence, 1 h; active compounds read low; in the data active = activity change below about -50%; inconclusive = mostly about -30% to -49%
Target sequence (Q9BTU6 whole entry, looked up): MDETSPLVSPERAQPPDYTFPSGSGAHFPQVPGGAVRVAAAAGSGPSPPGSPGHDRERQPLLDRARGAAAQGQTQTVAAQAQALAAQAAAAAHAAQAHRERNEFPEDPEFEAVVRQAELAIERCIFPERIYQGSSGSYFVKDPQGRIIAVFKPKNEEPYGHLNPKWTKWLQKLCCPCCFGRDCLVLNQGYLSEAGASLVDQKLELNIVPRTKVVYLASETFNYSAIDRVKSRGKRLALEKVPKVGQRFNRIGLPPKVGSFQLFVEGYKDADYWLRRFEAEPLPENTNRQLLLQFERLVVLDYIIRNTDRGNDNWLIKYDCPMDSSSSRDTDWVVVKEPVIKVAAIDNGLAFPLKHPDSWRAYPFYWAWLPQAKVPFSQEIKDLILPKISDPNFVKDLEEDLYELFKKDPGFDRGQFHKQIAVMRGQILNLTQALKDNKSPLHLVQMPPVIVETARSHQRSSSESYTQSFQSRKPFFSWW
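In this quantitative HTS, ADP production by PI4K2A was quantified luminescently after 1 h at ambient temperature; 100 microM adenosine served as plate-quality control.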
Akt phos inh: blocks phosphorylation of Akt; Neuro2A IGF-stimulated pAkt S473 HTRF, 20 min; active compounds read low; activity change, % for hits at 50 µM; 0.32% of 360,000 active; in the data active = activity change below about -80%; inconclusive = mostly about -51% to -80%
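Neuro2A cells in DMEM with 0.5% FBS, overnight at 37 deg C, given compound at single 50 µM final, then IGF (6 nM final) for 20 min at 37 deg C. Lysed; phospho-Akt Ser473 by HTRF after 24 h, 665/615 ratio.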
RGS4 inhibitor: inhibitors of human regulator of G protein signaling 4; P49798; Transcreener GDP fluorescence polarization, RGS4-accelerated GTP hydrolysis; Potency, µM (series often up to 114 µM), hits mostly inhibitors; 0.039% of 390,000 active; AID 504845; active = well fitted inhibition curve with a large enough effect; inconclusive = small, poorly fitted or top-dose-only effect; inactive = no such curve, though single readings can be large or run the other way; note: nearly all actives have a fitted effect of over 75% in size
Target sequence (P49798 whole entry, looked up): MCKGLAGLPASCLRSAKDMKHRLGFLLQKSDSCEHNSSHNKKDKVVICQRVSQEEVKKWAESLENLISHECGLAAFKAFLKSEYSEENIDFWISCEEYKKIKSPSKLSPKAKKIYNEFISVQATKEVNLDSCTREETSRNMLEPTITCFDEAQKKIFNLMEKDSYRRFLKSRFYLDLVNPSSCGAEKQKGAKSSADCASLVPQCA
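MLSMR compounds (23 nl, pin-transferred) preincubated 10 min at room temperature with a 500nM (2x) first reagent, then RGS4 at 900nM (2x) plus Transcreener GDP mix added; fluorescence polarization (620/688 nm) read before and after 90 min at 30 °C.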
A number is an active result; i = inactive; ? = inconclusive; nt = not tested or not shown; [ ] = remark or other dose. Most compounds without a hit are left out; they make up all but 2.8% or so of the library.

SMILES	DRD3 antagonist	LDHA block	DRD3 agonist	PI4K2A inh	Akt phos inh	RGS4 inhibitor
CCNC(=O)NC(=O)COC(=O)c1ccccc1SCC(=O)NC(=O)NCC	-74.7	i	i	i	i	i[11.4 µM]
CC(C)(C)NC(=O)C(c1cccs1)N(C(=O)C(=O)NC1CCCC1)c1ccccc1F (centres undefined)	-64.8	i	i	i	i	i
COc1cc(S(=O)(=O)N2CCC(C(N)=O)CC2)c(C)cc1C	-104	i	i	i	i	i
COc1cc(/C=C/c2ccc3cccc(O)c3n2)ccc1O	-51.9	i	i	i	i	i
CC(OC(=O)CN(C)S(=O)(=O)c1ccc(Cl)cc1)C(=O)Nc1cccc(Cl)c1 (centres undefined)	i	i	i	i	-98%	i
Nn1cnnc1N/N=C/c1ccc(Cl)c([N+](=O)[O-])c1	?	i	i	-52	i	i
COc1ccccc1N(C(=O)Cn1nnc(-c2ccc(C)o2)n1)C(C(=O)NC1CCCC1)c1ccncc1 (centres undefined)	-53	i	i	i	i	i
Cc1ccc(-c2cc(C(=O)O)c3cccc(Cl)c3n2)cc1	nt	i	nt	nt	nt	nt
CCOC(=O)C1CCCN(CCC(=O)Nc2ccc(Br)c(C)c2)C1 (centres undefined)	-54	i	i	i	i	i
CSc1ccc(OC2(C)CCN(Cc3ccc(OC(C)C)cc3)C2)cc1 (centres undefined)	?	i	i	i	i	nt
C=CCc1cc(Cl)ccc1OCCN(C)C	-55	i	i	i	i	i
O=Cc1c(-c2cccc(Br)c2)[nH]c2ccccc12	nt	i	nt	nt	nt	nt
CCOC(=O)C1CCCN(CCC(=O)Nc2ccc(C)c(C)c2)C1 (centres undefined)	?	i	i	i	i	i
Cc1ccccc1C(=O)OCCN(C)Cc1ccccc1	-70	i	i	i	i	i
CSc1ccc(CN2CCCCCC2c2sccc2C)cc1 (centres undefined)	nt	i	nt	nt	nt	nt
O=C(CNC(=O)c1cccc(Br)c1)N/N=C/c1cccs1	i	i	i	i	i	i
C[C@@](N)(C(=O)O)[C@@H]1C[C@@H]1C(=O)O	nt	nt	nt	nt	nt	24µM
COc1ccc(C(=O)/C(C#N)=C\c2ccc(Cl)cc2)cc1	nt	i	nt	nt	nt	nt
O=C(CN1CCCCC1)NC(=O)NC1CCCC1	i	i	i	i	i	i
Cn1c(SCc2ccccc2)nc2ccsc2c1=O	i	i	35	i	i	i
CS/C(Nc1cc(Cl)ccc1Cl)=C(/C#N)C(=O)c1ccco1	i	-48	i	i	i	i
CN(C)C(=S)SCC(=O)NCCNC(=O)CSC(=S)N(C)C	nt	i	nt	nt	nt	nt
S=C(Nc1ccc(Cl)cc1Cl)NC1CC1	nt	i	nt	nt	nt	nt
c1cc2c(cc1-c1csc(NC3CCCC3)n1)OCCCO2	nt	i	nt	nt	nt	nt
COc1ccc(C(=O)c2c(-c3cccc(C)c3)oc3ccc(N4CCOCC4)cc23)cn1	i	i	35.6	i	i	i
SMILES	DRD3 antagonist	LDHA block	DRD3 agonist	PI4K2A inh	Akt phos inh	RGS4 inhibitor
COc1ccc(C2=CC(=O)N(Nc3ccccc3)C2=O)cc1	-62	i	i	i	i	i
COc1ccc2c(c1OC)C(=O)OC2CC(=O)O (centres undefined)	-55	i	i	i	i	i
Cc1ccc(CNC(=O)CCCc2nc3ccccc3o2)cc1	nt	i	nt	nt	nt	nt
CCOC(=O)c1c(NC(=O)CC2Nc3cc(C)c(C)cc3NC2=O)sc(C)c1C (centres undefined)	-57	i	i	i	i	i
COc1ccc(CN2C(=O)C(Cc3ccccc3)Nc3ncnc(N4CCN(c5ccccc5)CC4)c32)cc1 (centres undefined)	-111.2	i	i	i	i	i
COc1ccc(CN2CCC(C(=O)N3CCN(c4ccccc4F)CC3)CC2)cc1OC	i	i	i	i	i	i
Cc1cccc(C)c1NC(=O)C(c1ccccc1)N1CCN(C/C=C/c2ccccc2)CC1 (centres undefined)	i	i	i	i	i	nt
Cc1nc(NCc2ccc3c(c2)OCO3)c2c3c(sc2n1)CCCC3	nt	i	nt	nt	nt	nt
CSCCC(C(=O)Nc1c(C)cccc1C)N1CCN(C/C=C/c2ccccc2)CC1 (centres undefined)	-81	i	i	i	i	nt
C=CCSc1nnc(NC(=O)COc2ccccc2)s1	i	i	i	i	i	i
CCc1nnc(NS(=O)(=O)c2ccc(NC(=O)c3cccc(Cl)c3)cc2)s1	-68.3	i	i	i	i	i
C/C(=N\NC(N)=S)c1ccc(C2CCCCC2)cc1	nt	i	nt	nt	nt	nt
COc1ccc2c(C)c(CCC(=O)Nc3cc(C)ccc3F)c(=O)oc2c1	nt	i	nt	nt	nt	nt
Nc1nc(SCc2ccc(Cl)cc2Cl)nc2nc3c(cc12)CCCC3	-57	i	i	i	i	?
COc1ccc(CCn2c(N)cc(=O)[nH]c2=O)cc1OC	-86	i	i	i	i	?
O=C(CSc1nc2c([nH]c3ccccc32)c(=O)n1-c1ccccc1F)NCC1CCCO1 (centres undefined)	-77.6	i	i	i	i	i
OC(CNCc1ccccc1)COc1ccccc1 (centres undefined)	i	i	i	i	i	i
COC(=O)c1ccc(C23CC4(C2)[C@H](CN(Cc2cccnc2)[C@@H]4c2ccccc2)C3c2ccccc2)cc1 (some centres undefined)	i	i	47	i	i	i
Cn1c(=O)c2c(nc(NCc3ccccc3)n2Cc2cccc(Br)c2)n(C)c1=O	nt	i	nt	nt	nt	nt
CN(C)CCN1CCN(C2CN(Cc3cn(Cc4ccc(C(F)(F)F)cc4)nn3)S(=O)(=O)C2)CC1 (centres undefined)	?	i	i	i	i	nt
COc1ccc(NC(=O)c2cc(-c3ccc(F)cc3OC)n[nH]2)cc1OC	i	i	i	i	i	nt
COc1cc2[nH]c(=O)n(CCCC(=O)N3CC=C(c4ccccc4)CC3)c(=O)c2cc1OC	i	i	i	i	i	i[11.4 µM]
CCOC(=O)[C@]12CCC=C1N(Cc1ccccc1)C(=O)[C@H](CC(=O)NCC13CC4CC(CC(C4)C1)C3)C2	-52.8	i	i	i	i	nt
CC(C)(c1cc(Br)c(O)c(Br)c1)c1cc(Br)c(O)c(Br)c1	i	i	30.2	i	i	i
CCOC(=O)C1CCCN(CCC(=O)Nc2ccc(Br)cc2)C1 (centres undefined)	-50	i	i	i	i	i
CCOC(=O)CN1C(C(=O)c2ccccc2)=C(OC(=O)c2ccccc2)c2ccccc2S1(=O)=O	nt	i	49	i	nt	i
COc1cccc(OC2(C)CCN(Cc3ccc(-c4ccccn4)cc3)C2)c1 (centres undefined)	?	i	i	i	i	nt
CCn1c(=O)c2ccccc2n(Cc2cccc([N+](=O)[O-])c2)c1=O	?	-35	i	i	i	i
CS(=O)(=O)c1sc(C#N)c2c1C(=O)CC(c1ccccc1)C2 (centres undefined)	-132	i	i	i	i	?

Bioassay records: PubChem, National Center for Advancing Translational Sciences (NCATS)
